PubChem BioAssay AID492998 (Southern Research Specialized Biocontainment Screening …, 2010)
The whole screen tested about 2,300 compounds, of which about 550 (24%) were called active. These entries were drawn from the full list. Measured potencies and affinities stand elsewhere. Unmarked numbers belong to inactive results. How the calls were made is not given here.

Assay: Vero E6 cell cytotoxicity, dose response, cytotoxicity control for non-replicating M. tuberculosis project, secondary assay (AID 492998);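 further: 100% = vehicle-treated cells and 0% = background wells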
Details: series mostly up to 20 µM; viability: at the top concentration
In the case of `CCCCOC(=O)Cn1c(-c2ccccc2)nc2ccccc2c1=O`, the “viability” value is reported as 100%.
In the case of `CCOC(=O)c1cc(-c2csc(COc3ccc(Cl)cc3)n2)on1`, the “viability” value is reported as 97.1%.
For `NC(=O)C1CCN(C2CC(=O)NC2=O)CC1` (stereo unspecified), the “viability” value was 102%.
In the case of `CCC(C)n1c(=S)[nH]c2ccccc2c1=O` (stereo unspecified), the “viability” value is reported as 96.8%.
With `Nc1ccc2nc3c(c(Cl)c2c1)CCCC3` the “viability” value was 72.4%.
In the case of `O=C(CCSc1nnc(-c2ccncc2)o1)Nc1ccc(Cl)cc1`, the “viability” value is reported as 93.8%.
With `CCOC(=O)C(C)(C)n1nnc(-c2ccc([N+](=O)[O-])cc2)n1` the “viability” value was 93.6%.
With `CCC1(O)CC(c2ccccc2)=NN1C(=O)c1ccccc1F` (stereo unspecified) the “viability” value was 91.2%.
In the case of `Cc1cc(=O)n2cccc(O)c2n1`, the “viability” value is reported as 97.5%.
For `O=C(NNc1nc2cc3c(cc2s1)OCCO3)c1ccccc1`, the “viability” value was 107%.
In the case of `C/C(CC(=O)Nc1ccc(N(C)C)cc1)=N\NC(=O)c1ccncc1`, the “viability” value is reported as 102%.
In the case of `NC(=O)c1cccnc1Nc1cccc(F)c1`, the “viability” value is reported as 93.6%.
With `CN(C)CCCn1c(=O)n(C2CCCCC2)c(=O)c2c3c(sc21)CCCCC3` the “viability” value was 78%.
With `CN(C)CCNc1c2c(c(C#N)c3nc4ccccc4n13)CCCC2` the “viability” value was 104%.
With `COc1cc(/C=N/Nc2ccc(Cl)c(C(=O)O)c2)ccc1OC(=O)c1cccs1` the “viability” value was 104%.
In the case of `CC1=NN(C(=O)c2csc(C)c2C)C(O)(C(F)(F)F)C1` (stereo unspecified), the “viability” value is reported as 108%.
With `O=C(CCc1ccccc1F)N1CCN(c2ccccc2)CC1` the “viability” value was 97.2%.
For `Cc1cc(/C=N\NC(=O)c2cccs2)c(C)n1-c1ccc2ncccc2c1`, the “viability” value was 76.1%.
In the case of `O=c1cc(-c2ccccc2Cl)oc2c([N+](=O)[O-])c(O)cc(O)c12`, the “viability” value is reported as 85.8%.
In the case of `C/C(=N/NC(=O)c1cccc(C)c1)c1c(O)cc(C)oc1=O`, the “viability” value is reported as 98.4%.
For `O=C(CCc1ccccc1)NC1C2CC3CC(C2)CC1C3` (stereo unspecified), the “viability” value was 91.7%.
For `C/C(=N\NC(=O)c1ccncc1)c1cc2ccccc2oc1=O`, the “viability” value was 96.3%.
With `CC1CCN(C(=O)COC(=O)c2cc3ccccc3cc2O)CC1` the “viability” value was 85.2%.
For `C/C(=N\NC(=O)c1cccc(Cl)c1)C1C(=O)c2ccccc2C1=O`, the “viability” value was 81.5%.
With `O=C(NC(=S)NCCc1ccccc1)c1ccccc1` the “viability” value was 100%.
In the case of `O=C1/C(=C/C=C/c2ccccc2)Oc2c1ccc(O)c2CN1CCN(CCO)CC1`, the “viability” value is reported as 96.3%.
With `O=C(COC(=O)C1CC2C=CC1C2)Nc1ccccc1` (stereo unspecified) the “viability” value was 96.3%.
With `COC(=O)c1cc2c(ccc3ccccc32)oc1=O` the “viability” value was 108%.
For `COc1ccc(-c2cc(=O)oc(-c3cccc(C)c3)n2)cc1`, the “viability” value was 90%.
With `Cc1nn(-c2ccccc2)nc1C(=O)c1c(C)[nH]n(-c2ccccc2)c1=O` the “viability” value was 86.6%.
With `O=C(OCc1c(Cl)cccc1Cl)c1ccccn1` the “viability” value was 91%.
In the case of `CCOC(=O)c1ccc(COC(=O)c2cc3ccccc3oc2=O)o1`, the “viability” value is reported as 113%.
In the case of `CC(=O)NCCOC(=O)Nc1sc(=S)n(C)c1C`, the “viability” value is reported as 94.9%.
For `CC1CCN(C(=O)C2COc3ccccc3O2)CC1` (stereo unspecified), the “viability” value was 105%.
In the case of `Cc1csc(=Nc2cccnc2)n1CC1CCCCC1`, the “viability” value is reported as 108%.
With `CNC(=O)COC(=O)c1ccc(-c2nc3ccccc3s2)s1` the “viability” value was 102%.
In the case of `CC(C)N1CCc2c(sc(NC(=O)CCS(=O)(=O)c3ccccc3)c2C#N)C1`, the “viability” value is reported as 71.5%.
For `COCCCC1CCN(Cc2nc(-c3ccccc3)no2)CC1`, the “viability” value was 94.4%.
With `CC(C)(C)c1ccc(S(=O)(=O)NNC(=O)c2cc3ccccc3[nH]2)cc1` the “viability” value was 86.8%.
For `CC(C)(C)CC(=O)NC(=S)NCc1ccco1`, the “viability” value was 97.7%.
For `CCOC(=O)COc1cc(N)c(Cl)cc1Cl`, the “viability” value was 106%.
For `CCn1cc(C(=O)NC(C)C23CC4CC(CC(C4)C2)C3)cn1` (stereo unspecified), the “viability” value was 90.4%.
For `Cc1ccc(S(=O)(=O)N2CCC(C(=O)OCc3ccccc3)CC2)cc1C`, the “viability” value was 102%.
With `COc1ccc2c([N+](=O)[O-])c(N3CCCC3)[nH]c2c1` the “viability” value was 91%.
In the case of `Cc1ccc(OCCCCn2ccnc2)c([N+](=O)[O-])c1`, the “viability” value is reported as 102%.
With `CCCc1cc(NCCCn2ccnc2)n2nc(C)c(-c3ccccc3)c2n1` the “viability” value was 73.8%.
For `Clc1ccc(-c2ccc(CNCc3ccccn3)o2)cc1`, the “viability” value was 88.3%.
In the case of `Fc1ccc(-c2ccc(CNCc3ccccn3)o2)cc1Cl`, the “viability” value is reported as 110%.
In the case of `Clc1cccc(-c2ccc(CNCc3ccccn3)o2)c1`, the “viability” value is reported as 101%.
In the case of `O=C(Oc1ccccc1)c1cc2ccccc2o1`, the “viability” value is reported as 101%.
For `Cc1cc(C(=O)NNc2ccc(Cl)cc2)no1`, the “viability” value was 105%.
In the case of `COc1cccc(C(=O)C2CCCN(CC3=Cc4cc(OC)ccc4OC3)C2)c1` (stereo unspecified), the “viability” value is reported as 97.2%.
For `N/C(=N\OC(=O)c1cccs1)c1ccccc1`, the “viability” value was 91.9%.
With `C=CCN(CC=C)C(=O)Cc1ccc(F)cc1` the “viability” value was 104%.
For `O=[N+]([O-])c1ccc(Nc2ccccc2O)c2nonc12`, the “viability” value was 111%.
For `Cc1ccc2[nH]c(C)c(CCNC(=O)c3cc4cc([N+](=O)[O-])ccc4oc3=O)c2c1`, the “viability” value was 85%.
With `CC(NC(=O)c1cc2cc(Br)ccc2oc1=N)c1ccccc1` (stereo unspecified) the “viability” value was 90.7%.
In the case of `CCOCCOC(=O)COc1ccc2c(-c3ccccc3)cc(=O)oc2c1`, the “viability” value is reported as 94.9%.
With `CC1=NN(C(=O)c2ccc(C)o2)C(O)(c2ccccc2)C1` (stereo unspecified) the “viability” value was 98.4%.
With `O=C(NC1CCCC1)c1nc2c(nnn2Cc2cccc(Cl)c2)c(=O)[nH]1` the “viability” value was 95.9%.
For `N=c1oc2ccccc2cc1C(=O)NC1CCCCCC1`, the “viability” value was 98.4%.
For `CC(=O)c1ccc(-n2cc(-c3ccc(C(C)(C)C)cc3)[n+]3c2SCCC3)cc1`, the “viability” value was 98.5%.
In the case of `O=C(NCC(c1cccs1)N1CCOCC1)c1cc([N+](=O)[O-])cc([N+](=O)[O-])c1` (stereo unspecified), the “viability” value is reported as 78.3%.
For `COc1ccc([N+](=O)[O-])c(S(=O)(=O)c2ccc(Cl)cc2)n1`, the “viability” value was 92.8%.
With `COC(=O)CCCCCN1C(=O)/C(=C\c2ccncc2)SC1=S` the “viability” value was 75.8%.
With `COc1ccc(-c2noc(-c3cc4ccccc4oc3=O)n2)cc1` the “viability” value was 97.7%.
For `CCN(CC)c1ccc2cc(C(=O)NCc3ccc(F)cc3)c(=N)oc2c1`, the “viability” value was 80%.
With `O=C(Nc1ccccc1F)c1ccc(Br)o1` the “viability” value was 104%.
With `COc1ccccc1OCC(=O)N/N=C/C=C/c1ccc([N+](=O)[O-])o1` the “viability” value was 73.2%.
In the case of `Cc1ccccc1NC(=O)c1nc[nH]c1C(=O)NCc1ccccc1`, the “viability” value is reported as 97.9%.
With `COc1ccccc1NC(=O)c1cnc(SC)nc1` the “viability” value was 105%.
With `O=C(Nc1nc2c(Cl)cccc2s1)c1ccc([N+](=O)[O-])o1` the “viability” value was 76.2%.
In the case of `N=c1oc2ccc(Cl)cc2cc1C(=O)NC1CCCCCC1`, the “viability” value is reported as 99.1%.
In the case of `COc1cc2c(cc1OC)CN(CCC(=O)c1ccc(Br)cc1)CC2`, the “viability” value is reported as 88.3%.
In the case of `CC1(C)C[C@H]2C=C(C=O)[C@]3(C=O)C[C@]3(C)[C@H]2C1`, the “viability” value is reported as 96.4%.
For `CCc1ccc(C(=O)COC(=O)c2ccc(Cl)nc2)cc1`, the “viability” value was 105%.
